# ADAM17 inh – inhibits human ADAM17. P78536. recombinant ADAM17, EDANS/DABCYL FRET peptide cleavage. inhibition, % at 6.95 µM. actives 0.83% (n = 370,000);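 active = inhibition above the mean of compounds lying between control limits plus 3 SD, set per campaign, cut at about 8.5% in these data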
# FAS TE block – inhibitors of human fatty acid synthase thioesterase domain; P49327; recombinant FAS-TE, OMFH fluorogenic substrate, fluorescence endpoint; inhibition, % at 15 µM; actives 0.67% (n = 360,000);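 active = compounds whose normalised, plate-corrected inhibition of enzyme fluorescence in the single-dose primary screen is 50% or more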
# aDG glyco up – alpha-DG glycosylation activation. activation, % at 10 µM. Pro5-aDG cells, alpha-DG glycosylation AlphaScreen (IIH6); 0% Pro5, 100% B10-LARGE cell signal. AID 624168. actives 0.22% (n = 360,000);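 active = activation of at least 8% versus controls, or a plate z-score of at least 8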;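 also: Pro5 are CHO cells carrying HIG-tagged alpha-DG that lacks glycosylation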
# ADAM10 inh – inhibits human ADAM10; O14672; recombinant ADAM10, EDANS/DABCYL FRET peptide cleavage, 3 h; inhibition, % at 7 µM; actives 0.62% (n = 370,000); AID 720582;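 active = inhibition above a per-campaign cutoff equal to the mean of compounds falling between control-based bounds plus 3 SD, cut at about 20% in these data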
# Target sequence (O14672 214-748 limits assumed): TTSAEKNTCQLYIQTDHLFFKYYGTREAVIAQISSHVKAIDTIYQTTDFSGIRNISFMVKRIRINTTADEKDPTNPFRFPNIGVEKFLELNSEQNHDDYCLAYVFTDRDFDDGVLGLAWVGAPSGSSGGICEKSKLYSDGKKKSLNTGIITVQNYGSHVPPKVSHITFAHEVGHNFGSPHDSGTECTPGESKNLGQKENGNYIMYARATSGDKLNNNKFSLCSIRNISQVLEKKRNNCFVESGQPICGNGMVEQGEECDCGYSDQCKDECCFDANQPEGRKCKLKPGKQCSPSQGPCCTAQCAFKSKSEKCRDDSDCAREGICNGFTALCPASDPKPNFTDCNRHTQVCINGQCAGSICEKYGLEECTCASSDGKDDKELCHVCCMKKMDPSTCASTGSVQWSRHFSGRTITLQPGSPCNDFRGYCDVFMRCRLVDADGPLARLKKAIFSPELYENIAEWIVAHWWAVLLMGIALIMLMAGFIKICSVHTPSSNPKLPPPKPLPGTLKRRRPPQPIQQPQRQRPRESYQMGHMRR
# NR3A LBD binder – modulates the human NR3A ligand-binding domain; NR3A LBD differential scanning fluorimetry, Tm shift; 0% = protein alone, 100% = glycine-bound protein; actives 2.5% (n = 340,000); Tm shift relative to glycine control, % at 25 µM; AID 1259313;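 active = melting temperature shift of at least 10% of the positive control shift, at one fixed dose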
# Numbers stand for hits; 0 = inactive; - = no result shown. Only some compounds are listed: those with a hit (about 4% of all), similar ones and a draw of the others.
SMILES,ADAM17 inh,FAS TE block,aDG glyco up,ADAM10 inh,NR3A LBD binder
CCOC(=O)c1nnc(-c2ccccc2)nc1Oc1ccc(Cl)cc1,0,0,0,0,11
CN(C)CCNC(=O)C(=O)c1c(-c2ccccc2)cc2ccccn12,0,0,0,0,242.5
Cc1ccc(-c2csc(N(CCO)CCCn3c(C(F)(F)F)nc4cc(C(F)(F)F)ccc43)n2)cc1,0,0,0,0,19
COC(=O)c1ccc2nc(Nc3nc4ccc(F)cc4s3)sc2c1,0,0,0,0,12.4
NC(=O)c1ccsc1NC(=O)COC(=O)c1cc(Cl)ccc1O,0,0,0,0,19.5
CCCCNC(=O)[C@@H]1CSC2c3ccc(OC)c(OC)c3C(=O)N21 (some centres not stated),0,0,0,0,0
O=C(O)COc1ccccc1/C=N/NC(=O)c1ccc2c(c1)OCCO2,0,0,0,0,0
O=C1CCC[C@H]2c3[nH]c4ccccc4c3CCN12,0,0,0,0,0
COc1cccc(C2c3cc4c(cc3OC(N3CCCC3)C2C)OCO4)c1O (configuration not stated),0,0,0,0,15.4
NC(=O)C1(c2ccccc2)CCCN1C(=O)c1ccccc1Br (configuration not stated),0,0,0,0,0
NC(=O)CSc1nnc(COc2ccccc2)n1Cc1ccco1,0,0,0,0,0
O=[N+]([O-])c1ccc(NCc2ccc(Cl)cc2)nc1,0,0,0,0,0
Cc1nc2ncccn2c1-c1csc(Nc2ccccc2)n1,0,0,0,0,0
CCOC(=O)c1c(C)c(C(=O)Nc2ccc3c(c2)OCO3)c(C)n1C,0,0,0,0,0
CCOC(=O)C1=C(C)N=c2s/c(=C\c3ccc(C(=O)O)cc3)c(=O)n2C1c1ccc(OC)cc1OC (configuration not stated),0,0,0,0,429
CCCc1c(C(=O)N/N=C/c2c[nH]c3ccccc23)nnn1-c1nonc1N,0,0,0,0,-
COc1ccc(NC(=O)COC(=O)CCCOc2ccc(Cl)cc2Cl)cc1Cl,0,0,0,0,30.9
CCOc1ccc(NS(=O)(=O)c2ccc(NS(C)(=O)=O)cc2)cc1,0,0,0,0,0
COc1ccc(/C=N/Nc2ccc(C(F)(F)F)cc2[N+](=O)[O-])cc1O,0,0,0,0,0
Oc1ccccc1C1OCC2(CO1)COC(c1ccccc1O)OC2 (configuration not stated),0,0,0,0,0
O=C(NCc1ccccc1)c1ccc(NC(=O)c2ccco2)cc1,0,0,0,0,18.8
NC(=O)COC(=O)CC(NC(N)=O)c1ccc(Cl)cc1 (configuration not stated),0,0,0,0,13
COc1cccc(-c2[nH]nc3c2C(c2ccsc2)C(C#N)=C(N)O3)c1 (configuration not stated),0,0,0,0,0
COc1ccc(-c2ccnc(SCC(=O)c3ccc(Br)cc3)n2)cc1,0,0,0,0,26
O=C(CCC1CCCCC1)NCc1ccc(F)cc1,0,0,0,0,0
SMILES,ADAM17 inh,FAS TE block,aDG glyco up,ADAM10 inh,NR3A LBD binder
CC(C)Oc1cccc(C(=O)NC(=S)Nc2ccccc2N2CCOCC2)c1,0,0,0,0,20
O=C(Nc1ccc(-c2csc(Nc3cccc(C(F)(F)F)c3)n2)cc1)c1ccccc1,0,0,0,0,25
COc1ccc(/C=C2\C(=O)ON=C2c2ccccc2)cc1,0,0,0,0,19.2
COc1ccccc1C(=O)Nc1cc(Cl)ccc1O,0,0,0,0,10.9
O=C(Nc1cccc(C(=O)Nc2ccc(Br)cc2)c1)c1ccccc1,0,0,0,0,27
CCOc1ccc(NC(=O)c2ccc(NC(=S)NC3CC3)cc2)cc1,0,0,0,0,30.9
Cc1ccc2nc3n(c(=O)c2c1)-c1ccccc1C(=O)NC3CC(C)C (configuration not stated),0,-,-,0,-
CSCCC(NC(=O)COc1ccccc1)C(=O)OCC(=O)c1ccccc1 (configuration not stated),0,0,0,0,0
CC(=O)c1ccccc1C(=O)N1CCCC(CNC(=O)c2ccccc2Cl)C1 (configuration not stated),0,0,0,0,0
COc1cccc(NC(=O)Nc2ccc3c(c2)nnn3C)c1,0,0,0,0,0
CCOc1ccc(Cl)cc1S(=O)(=O)N1CCC(C(=O)NCC2CCCO2)CC1 (configuration not stated),0,0,0,0,0
COc1ccc(-n2nc([N+](=O)[O-])c(=NCCc3ccc(OC)c(OC)c3)n2O)cc1,0,0,0,0,22.9
Cc1ccc(-n2[nH]c(C)c(/C=C3/C=Nc4ccccc43)c2=O)cc1C,0,0,0,0,14.5
O=C(CC(C(=O)O)c1ccc(Cl)cc1)c1ccccc1 (configuration not stated),0,0,0,0,0
CCC(c1nnnn1CCc1ccccc1)N1CCN(C(=O)c2ccco2)CC1 (configuration not stated),0,0,0,0,0
COC(=O)c1cc(NC(=O)c2c(-c3c(Cl)cccc3Cl)noc2C)ccc1N1CCOCC1,0,0,0,0,0
COc1ccc(/C=C/c2nc(S(=O)(=O)c3ccccc3)c(NCCCN(C)C)o2)cc1OC,0,0,0,0,0
N=C(N)c1ccc(N=Nc2c(O)ccc3c2[nH]c2ccccc23)cc1,0,0,0,0,29.1
CCOC(=O)C(NC(=O)CCC(=O)Nc1ccc(S(N)(=O)=O)cc1)C(O)c1ccccc1 (configuration not stated),-,-,-,-,13
CCCCC(CC)Cn1c(N)c(C#N)c2nc3ccccc3nc21 (configuration not stated),0,0,0,0,11
CCN(CC(=O)Nc1ccc(NC(C)=O)cc1)C(=O)/C=C/c1ccc2c(c1)OCO2,0,0,0,0,31
O=C(/C=C\c1ccco1)Nc1nc(-c2ccccc2)cs1,0,0,0,0,0
CCCc1nc2c(o1)CC(CC(C)SCC)CC2=O (configuration not stated),0,0,0,0,0
COc1ccc(NC(=O)C2=CC(c3ccco3)=NS(=O)(=O)N2C)cc1,0,0,0,0,0
Cc1sc(NC(=O)c2cc(-c3ccccc3)nc3ccccc23)c(C(N)=O)c1C,0,0,0,0,17
SMILES,ADAM17 inh,FAS TE block,aDG glyco up,ADAM10 inh,NR3A LBD binder
S=C(NNc1ccnc2cc(Cl)ccc12)Nc1ccc(Cl)cc1Cl,0,0,0,0,14.5
COC(=O)c1cc(S(=O)(=O)Nc2nn(C)c3ccccc23)oc1C,0,0,0,0,11.0
CC(C)N(c1ccccc1)c1ccc(NC(=O)[C@@H]2O[C@H](CO)[C@@H](O)[C@H]2O)cc1,0,0,0,0,-
Cc1ccc(NC(=O)Cn2nnc(-c3ccccc3F)n2)c(C)c1,0,-,-,0,-
O=C(O)c1ccc(NS(=O)(=O)/C=C/c2ccccc2)cc1O,0,0,0,0,0
C=CCSc1nc(-c2ccccc2)c2cc(Cl)ccc2n1,0,0,0,0,0
CCn1c(C)c(C(C)=O)c(N2CCN(c3ccccc3)CC2)nc1=S,0,0,0,0,0

# Source: PubChem (several laboratories)
